Measurements as given in PubChem BioAssay (NCI).
About 79,000 compounds went through this panel and 15% of them were active in at least one assay; those are over-represented in the sample as a whole. The source made the active and inactive calls. No stated cut-off is given here; in the data, active means growth inhibition above about 70%; inactive means the rest.

Experiments:
[1] = NCI Yeast Anticancer Drug Screen. Data for the rad52 strain (AID 147);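 further: 0% = growth of vehicle-treated control cultures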; conditions: S. cerevisiae rad52 mutant growth inhibition, active compounds read high
How it was run: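 Growth of repair-deficient yeast cells was compared between compound-treated and vehicle-treated cultures to give percent inhibition.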

[2] = NCI Yeast Anticancer Drug Screen. Data for the wt1 strain (AID 149);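 further: 0% = growth of vehicle-treated wt1 cultures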; conditions: S. cerevisiae wt1 strain (SPY 50644) growth inhibition, active compounds read high
How it was run: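 The wt1 strain was treated with compounds, and growth was compared with vehicle-treated cultures to give inhibition.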

[3] = NCI Yeast Anticancer Drug Screen. Data for the rad50EPP+ strain (AID 151);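 further: 0% = growth of vehicle-treated control cultures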; conditions: S. cerevisiae rad50 mutant strain, active compounds read high
How it was run: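 Measured: growth inhibition of rad50EPP+ yeast. Reference: vehicle-treated controls. Screen uses strains with defined genetic alterations in DNA damage repair or cell cycle control.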

[4] = NCI Yeast Anticancer Drug Screen. Data for the mgt1 strain (AID 153); conditions: S. cerevisiae mgt1 mutant growth inhibition, active compounds read high
How it was run: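 Compounds were applied to mgt1 mutant yeast, and growth was then compared against vehicle-treated control cultures to give percent inhibition.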

[5] = NCI Yeast Anticancer Drug Screen. Data for the rad50 strain (AID 155);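 further: 0% = growth of vehicle-only cultures of the same strain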; conditions: S. cerevisiae rad50 strain growth inhibition, active compounds read high
How it was run: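 Cells are treated with compound, grown, and their growth is then scored against vehicle-only cultures of the same repair-deficient yeast strain.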

[6] = NCI Yeast Anticancer Drug Screen. Data for the mec2-1 strain (AID 157); conditions: S. cerevisiae mec2-1 strain, active compounds read high
How it was run: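 Compounds were applied to mec2-1 yeast cells. Their growth was then compared with that of vehicle-treated cultures to give growth inhibition.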

[7] = NCI Yeast Anticancer Drug Screen. Data for the rad14 strain (AID 159);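 further: 0% = growth of vehicle-treated control cultures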; conditions: S. cerevisiae rad14 strain growth inhibition, active compounds read high
How it was run: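 Readout: yeast growth inhibition, referenced to vehicle-only cultures. Strain bears a defined alteration in DNA damage repair.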

[8] = NCI Yeast Anticancer Drug Screen. Data for the sgs1 mgt1 strain (AID 161);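 further: 0% = growth of cultures given vehicle only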; conditions: S. cerevisiae sgs1 mgt1 strain, active compounds read high
How it was run: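 Yeast cells carrying a defined DNA-repair defect were exposed to test compounds. Growth inhibition was measured relative to vehicle-treated controls.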

[9] = NCI Yeast Anticancer Drug Screen. Data for the cln2 rad14 strain (AID 165);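 further: 0% = growth equal to vehicle treated cultures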; conditions: S. cerevisiae cln2 rad14 strain, active compounds read high
How it was run: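 Strain: cln2 rad14 yeast, altered in cell cycle control and DNA damage repair. Read-out: growth inhibition vs vehicle.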

[10] = NCI Yeast Anticancer Drug Screen. Data for the bub3 strain (AID 167); conditions: S. cerevisiae bub3 mutant strain, active compounds read high
How it was run: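 Part of a panel of yeast mutants defective in DNA damage repair or cell cycle regulation. Each strain is grown with compound, and inhibition is calculated relative to solvent-treated cultures.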

[11] = NCI Yeast Anticancer Drug Screen. Data for the wt2 strain (AID 169);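 further: 0% = growth of vehicle-treated yeast cultures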; conditions: S. cerevisiae wt2 strain growth inhibition, active compounds read high
How it was run: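 Growth of compound-treated yeast is measured and expressed as inhibition relative to vehicle-only controls.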

[12] = NCI Yeast Anticancer Drug Screen. Data for the mlh1 strain (AID 171);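 further: 0% = growth of vehicle-treated control cultures of the same strain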; conditions: S. cerevisiae mlh1 strain growth inhibition, active compounds read high
How it was run: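 Test agents were incubated with yeast bearing a defined DNA damage repair or cell cycle control alteration; values are growth inhibition normalised to vehicle-treated cultures.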

[13] = NCI Yeast Anticancer Drug Screen. Data for the sgs1 strain (AID 173);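 further: 0% = growth of vehicle-only control cultures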; conditions: S. cerevisiae sgs1 mutant, active compounds read high
How it was run: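 Strain with an altered DNA repair or cell cycle pathway exposed to compound. Growth then measured. Value = inhibition versus vehicle control.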

[14] = NCI Yeast Anticancer Drug Screen. Data for the mlh1 rad18 strain (AID 175); conditions: S. cerevisiae mlh1 rad18 strain growth inhibition, active compounds read high
How it was run: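 A repair-deficient yeast strain is exposed to test compound, and growth is scored relative to vehicle-treated controls.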

[15] = NCI Yeast Anticancer Drug Screen. Data for the rad18 strain (AID 177); conditions: S. cerevisiae rad18 mutant growth inhibition, active compounds read high
How it was run: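 DNA-repair-defective yeast; compound treatment; growth inhibition scored against vehicle.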

[16] = at 5.0 µM (retest, dose inferred, filed as 0.5)
[17] = at 50.0 µM (retest, dose inferred, filed as 5.0)

Measured: growth inhibition

O=C(NC(=S)Nc1ccccn1)c1ccccc1
active: [5]; [16] 97% | [5]; [17] 100% | [6]; [16] 100% | [6]; [17] 100% | [14]; [16] 100% | [14]; [17] 100%
inactive: [1]; at 1.2 µM -30% | [1]; at 3.7 µM -43% | [1]; at 11.0 µM -35% | [1]; at 33.0 µM -28% | [1]; at 100.0 µM -22% | [2]; at 1.2 µM -26% | [2]; at 3.7 µM -36% | [2]; at 11.0 µM -32% | [2]; at 33.0 µM -19% | [2]; at 100.0 µM -24% | [3]; at 1.2 µM -30% | [3]; at 3.7 µM -51% | [3]; at 11.0 µM -69% | [3]; at 33.0 µM -53% | [3]; at 100.0 µM 25% | [4]; at 1.2 µM -62% | [4]; at 3.7 µM -40% | [4]; at 11.0 µM -58% | [4]; at 33.0 µM -41% | [4]; at 100.0 µM -22% | [5]; at 1.2 µM -12% | [5]; at 3.7 µM -9% | [5]; at 11.0 µM -19% | [5]; at 33.0 µM -30% | [5]; at 50.0 µM 28.7% | [5]; at 100.0 µM -14% | [6]; at 1.2 µM -73% | [6]; at 3.7 µM -55% | [6]; at 11.0 µM -51% | [6]; at 33.0 µM -54% | [6]; at 50.0 µM 25.1% | [6]; at 100.0 µM -50% | [7]; at 1.2 µM -30% | [7]; at 3.7 µM -20% | [7]; at 11.0 µM -19% | [7]; at 33.0 µM -21% | [7]; at 100.0 µM -23% | [8]; [16] -21% | [8]; [17] 50% | [8]; at 50.0 µM 60.5% | [9]; [16] 36% | [9]; [17] 10% | [9]; at 50.0 µM -9.05% | [10]; at 1.2 µM -19% | [10]; at 3.7 µM -22% | [10]; [16] 13% | [10]; at 11.0 µM -13% | [10]; at 33.0 µM 5% | [10]; [17] 57% | [10]; at 50.0 µM 63% | [10]; at 100.0 µM 19% | [11]; at 1.2 µM -32% | [11]; at 3.7 µM -32% | [11]; at 11.0 µM -38% | [11]; at 33.0 µM -27% | [11]; at 100.0 µM -20% | [12]; at 1.2 µM -38% | [12]; at 3.7 µM -34% | [12]; at 11.0 µM -26% | [12]; at 33.0 µM -40% | [12]; at 100.0 µM -37% | [13]; at 1.2 µM -54% | [13]; at 3.7 µM -71% | [13]; at 11.0 µM -47% | [13]; at 33.0 µM -36% | [13]; at 100.0 µM -31% | [14]; at 50.0 µM 19.2% | [15]; at 1.2 µM -60% | [15]; at 3.7 µM -56% | [15]; at 11.0 µM -29% | [15]; at 33.0 µM -38% | [15]; at 100.0 µM -43%

O=C1NC(c2c(Cl)cccc2Cl)Nc2ccccc21 (stereo not given)
inactive: [1]; at 1.2 µM 9% | [1]; at 3.7 µM 9% | [1]; at 11.0 µM 12% | [2]; at 1.2 µM -25% | [2]; at 3.7 µM -26% | [2]; at 11.0 µM -22% | [2]; at 33.0 µM 52% | [3]; at 1.2 µM -12% | [3]; at 3.7 µM -21% | [3]; at 11.0 µM -18% | [3]; at 33.0 µM -14% | [3]; at 100.0 µM 6% | [4]; at 1.2 µM -14% | [4]; at 3.7 µM -9% | [4]; at 11.0 µM 5% | [4]; at 33.0 µM 63% | [5]; at 1.2 µM 12% | [5]; at 3.7 µM 4% | [5]; at 11.0 µM 10% | [7]; at 1.2 µM -44% | [7]; at 3.7 µM -32% | [7]; at 11.0 µM -28% | [7]; at 33.0 µM 58% | [8]; [16] -3% | [9]; [16] 12% | [10]; at 1.2 µM 4% | [10]; at 3.7 µM 15% | [10]; [16] -1% | [10]; at 11.0 µM 16% | [12]; at 1.2 µM -35% | [12]; at 3.7 µM -29% | [12]; at 11.0 µM -40% | [12]; at 33.0 µM 35% | [13]; at 1.2 µM -27% | [13]; at 3.7 µM -33% | [13]; at 11.0 µM -25% | [13]; at 33.0 µM 41% | [15]; at 1.2 µM 0% | [15]; at 3.7 µM -2% | [15]; at 11.0 µM 0%
active: [1]; at 33.0 µM 75% | [1]; at 100.0 µM 95% | [2]; at 100.0 µM 91% | [4]; at 100.0 µM 96% | [5]; [16] 86% | [5]; at 33.0 µM 72% | [5]; [17] 100% | [5]; at 50.0 µM 83.7% | [5]; at 100.0 µM 91% | [7]; at 100.0 µM 89% | [8]; [17] 87% | [9]; [17] 90% | [10]; at 33.0 µM 78% | [10]; [17] 87% | [10]; at 100.0 µM 94% | [12]; at 100.0 µM 87% | [13]; at 100.0 µM 88% | [14]; [16] 71% | [14]; [17] 100% | [14]; at 50.0 µM 84.5% | [15]; at 33.0 µM 74% | [15]; at 100.0 µM 93%
